# Shown are actives, neighbours in structure and some others; about 18% of the full set was active somewhere.
# DT40 TDP1 CPT – growth inhibition of DT40 Tdp1-/-;hTDP1 cells with camptothecin (screen for TDP1 inhibitors); actives 12% (n = 420,000); Potency, µM (top dose mostly 46.2 µM), inactives show at the highest dose activity change, negative = growth inhibition, most hits filed as inhibitors; chicken DT40 Tdp1-/-;hTDP1 cells + 20 nM CPT, ATP luminescence, 48 h; also: potency is read from the fitted curve at half-maximal effect; nearly all actives have a fitted effect of over 55% in size
#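 Cell growth measured by CellTiter-Glo luminescence after a minimum 48 h, 37 C compound exposure with 20 nM CPT in Tdp1-knockout DT40 cells stably expressing hTDP1, seeded 400/well; qHTS titration format.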
# TDP1 block – inhibitors of human tyrosyl-DNA phosphodiesterase TDP1. AID 485290. actives 0.28% (n = 350,000). recombinant TDP1, AlphaScreen DNA substrate cleavage. Q9NUW8. Potency, µM (doses to about 130 µM), without a hit: top-dose activity change, negative = inhibition, actives largely listed as inhibitors; also: potency is read from the fitted curve at half-maximal effect; nearly all actives have a fitted effect of over 40% in size
# Target sequence (Q9NUW8 whole entry, looked up): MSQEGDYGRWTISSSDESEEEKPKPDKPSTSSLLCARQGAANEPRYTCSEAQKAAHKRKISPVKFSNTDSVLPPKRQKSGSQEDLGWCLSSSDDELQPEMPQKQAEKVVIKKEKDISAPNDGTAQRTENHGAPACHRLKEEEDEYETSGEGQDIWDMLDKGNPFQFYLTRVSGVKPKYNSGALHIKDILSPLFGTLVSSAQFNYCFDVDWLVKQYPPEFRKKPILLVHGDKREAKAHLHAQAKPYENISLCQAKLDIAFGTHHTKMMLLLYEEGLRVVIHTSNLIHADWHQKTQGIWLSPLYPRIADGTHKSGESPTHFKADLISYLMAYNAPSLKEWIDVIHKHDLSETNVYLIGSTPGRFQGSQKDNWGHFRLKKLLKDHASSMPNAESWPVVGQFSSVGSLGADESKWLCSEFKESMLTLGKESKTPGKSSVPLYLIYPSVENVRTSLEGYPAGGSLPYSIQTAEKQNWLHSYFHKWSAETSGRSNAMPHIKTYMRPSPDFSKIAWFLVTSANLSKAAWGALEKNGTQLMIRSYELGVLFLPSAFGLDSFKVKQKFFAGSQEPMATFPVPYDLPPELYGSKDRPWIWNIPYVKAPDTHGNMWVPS
#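 Recombinant human Tdp1 (E. coli-expressed, 1 nM final) preincubated with compounds 15 min at room temperature, then 5'-biotin/3'-phosphotyrosine-FITC DNA substrate (15 nM final) added for 5 min. AlphaScreen beads (10 ug/ml final) added 10 min; cleavage lowers signal.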
# CtBP-E1A inh – blocks the CtBP interaction with E1A. AlphaScreen GST-E1A/His-CtBP binding, 1536-well; stronger effect = lower value. activity change, % (test concentration not listed). actives 0.49% (n = 340,000). AID 651724; in the data active = activity change below about -65%; inconclusive = mostly about -30% to -63%
#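 GST-E1A and His-tagged CtBP (125 nM each as 5X stock) were preincubated with pin-transferred compound for 2 h at 37 °C in the dark, then glutathione donor and nickel acceptor beads were added for 1 h before AlphaScreen reading.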
# Six1-Eya2 blk – blocks human Six1 binding to Eya2; Q15475+O00167; AlphaScreen GST-Six1/His-Eya2 binding, biochemical; stronger effect = lower value; activity change, % (test concentration not listed); actives 0.56% (n = 360,000); in the data active = activity change below about -65%; inconclusive = mostly about -30% to -63%
#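 AlphaScreen luminescence read after one hour at 37 °C in darkness. Pin-transferred compounds met GST-Six1 and His-Eya2 protein (5X stock 250 nM/500 nM) plus glutathione donor and Ni-chelate acceptor beads (5X, 50 ug/mL).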
# DT40 TDP1 no CPT – qHTS for Inhibitors of human tyrosyl-DNA phosphodiesterase 1 (TDP1): qHTS in cells in absence of CPT. DT40 Tdp1-/- hTDP1 cells, no CPT, ATP luminescence, 48 h. Potency, µM (highest dose often 46.2 µM), for inactives: top-dose activity change, negative = growth inhibition, actives largely listed as inhibitors. actives 15% (n = 420,000). AID 686978, 2013; also: potency is read from the fitted curve at half-maximal effect; nearly all actives have a fitted effect of over 55% in size
#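 Stably hTDP1-transfected Tdp1-null chicken DT40 cells were treated with library compounds minus camptothecin and grown for at least 48 hr at 37 °C, after which cellular ATP was quantified by luminescence.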
# IL-1B inflam inh – inhibitors of inflammasome signaling (IL-1 beta secretion); activity change, % at 57.5 µM; THP-1 LPS/ATP IL-1B secretion, AlphaLISA, 16 h; stronger effect = lower value; AID 743279; actives 4.7% (n = 360,000); in the data active = activity change below about -50%; inconclusive = mostly about -30% to -49%
#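 Secreted IL-1B measured by AlphaLISA bead assay after 16 h compound exposure of THP-1 cells; compounds (final up to 57.5 uM) added 1 h before LPS (250 ng/mL) and ATP (1.25 mM) stimulation; lower signal means less secretion.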
# An asterisk follows results filed as active; ? = inconclusive; . = not tested or not shown; ! = a repeat was not active; [ ] = remark or other dose. Unless noted, calls follow the shape of the dose curve; as a rule, active = well fitted curve in the direction sought with a large enough effect; inconclusive = small, poorly fitted or top-dose-only effect, or another doubt; inactive = no such curve, though single readings can be large; an effect the other way counts as inactive or inconclusive. % is scaled to controls: 0 for no effect and ±100 for the full control effect.
SMILES,DT40 TDP1 CPT,TDP1 block,CtBP-E1A inh,Six1-Eya2 blk,DT40 TDP1 no CPT,IL-1B inflam inh
CNC(=O)C1=C(C)NC(=S)NC1c1cccs1 (centres undefined),-2%,3%,5,2,-13%,1
COc1ccc(C(=O)N2CCN(c3ccccc3OC)CC2)cc1,-1%,2%,0,2,-1%,7
COc1ccc(N(C)S(=O)(=O)c2ccc(Cl)c(C(=O)NCCc3ccc(Cl)cc3)c2)cc1,9.2µM*,0%,-19,15,12µM*,-56*
Cc1ccc(-n2ncc3c(N4CCCCCC4)ncnc32)cc1Cl,-28%,0%,.,.,-12%,.
Cc1c(C(=O)Nc2ccc(F)c(F)c2)oc2ccc(S(=O)(=O)N3CCCCC3)cc12,23µM*,13%,9,6,?,?
Cc1cc(C(=O)NNC(=S)NCc2ccccc2)no1,-13%,6%,-9,-16,2%,16
CCC(C)C(NC(=O)C1CCC(C)CC1)C(=O)Nc1ccc(OC)cc1OC (centres undefined),?,-3%,25,0,-17%,0
CCc1nc2c(OCc3cc(Cl)cc(Cl)c3)cccn2c1N(C=O)Cc1ccccc1,26µM*,.,-12,-20,?,?
Cc1ccc(C(=O)N2CCN(c3ncnc4c(C)csc34)CC2)cc1,?,6%,-26,0,16µM*,?
O=C1CN(C(=O)c2ccco2)C(c2ccccc2)c2cc(Cl)ccc2N1 (centres undefined),16µM*,8%,-5,3,16µM*,11
Cc1c(C(=O)NCC2COc3ccccc3O2)oc2ccc(S(=O)(=O)N3CCOCC3)cc12 (centres undefined),?,0%,1,2,?,-8
CC(C)OCCCNC(=O)c1cn(C)c2ccc(S(=O)(=O)N(C)C3CCCCC3)cc2c1=O,-10%,1%,.,-2,-26%,-28
CN(CC(=O)NNC(=O)CNC(=O)c1cccs1)S(=O)(=O)c1ccc(Cl)cc1,7%,.,9,0,-1%,-2
O=C(CN1CCN(C(c2ccccc2)c2ccccc2)CC1)N1CCOCC1,9%,0%,14,1,-5%,16
COc1cccc(NC(=O)N(Cc2ccco2)C(C)c2cccs2)c1 (centres undefined),-17%,1%,-8,-4,-28%,-8
CN(CC(=O)Nc1ccccc1Br)C(=O)CN1CCN(Cc2ccc(Cl)cc2)CC1,?,2%,.,2,?,13
CCC(C)n1c(SCc2ccc(C(C)(C)C)cc2)nc2ccsc2c1=O (centres undefined),13µM*,0%,.,.,13µM*,.
CC(O)(c1ccccc1)c1nc(-c2cccc(F)c2)cs1 (centres undefined),21µM*,.,1,4,-22%,-1
O=C(c1cccc([N+](=O)[O-])c1)N1c2ncnn2C2(CCCCC2)[C@@H]2CCCC[C@@H]21,?,4%,.,.,8.2µM*,.
CCOc1ccc(N2CC(C(=O)NCc3ccco3)CC2=O)cc1 (centres undefined),10%,6%,3,9,-5%,7
Fc1ccc(C(Nc2ccccc2Cl)c2nnc(-c3ccccc3Cl)o2)cc1 (centres undefined),?,-4%[12.3 µM],.,.,21µM*,.
CC(C)(C)CN1CCN(Cc2nc(-c3ccc(F)cc3)cs2)CC1CCO (centres undefined),16µM*,.,3,-18,21µM*,-20
CN1CCN(c2nc3c(c(=O)n(C)c(=O)n3C)n2Cc2cccc3ccccc23)CC1,-6%,-5%,2,-2,-30%,-17
O=C(CNCc1ccccn1)Nc1cc(S(=O)(=O)N2CCCCC2)ccc1Cl,-25%,7%,-88*,-86*,-11%,85
Cn1c(=O)[nH]c(=O)c2c1nc(N1CCCCC1)n2CC(O)COc1ccc([N+](=O)[O-])cc1 (centres undefined),?,2%,-15,-2,?,41
SMILES,DT40 TDP1 CPT,TDP1 block,CtBP-E1A inh,Six1-Eya2 blk,DT40 TDP1 no CPT,IL-1B inflam inh
COc1ccc(NC(=S)N2CCC(C(=O)c3ccc(F)cc3)CC2)cc1,?,.,.,11,-85%,-12
CC[C@]12c3[nH]c4cc(CCC(=O)N(C)C)ccc4c3CCN1C(=O)[C@@H](CC(=O)NCCCOC)C[C@@H]2C(=O)N1CCN(C(=O)C2CC2)CC1,?,-8%[56.1 µM],1,0,-8%,-8
O=c1[nH]c(=O)c2nnc(N/N=C/c3ccccc3F)nc2[nH]1,-1%,3%,?,-19,-2%,7
CCCCN(C(=O)NC(=O)Nc1c(C)cc(C)cc1C)S(C)(=O)=O,-9%,6%,9,1,-26%,-14
CC(=O)c1cccc(NC(=O)c2ccc3c(c2)C(=O)N(Cc2cccnc2)C3=O)c1,7%,2%,-6,2,-5%,0
Clc1ccccc1CN(Cc1ccccc1)C(c1cccs1)c1nnnn1C1CCCC1 (centres undefined),?,-6%,7,3,21µM*,?
O=C(CN1CCN(CC(=O)Nc2ccccc2Cl)CC1)NCC1(N2CCOCC2)CCCCC1,?,0%,-1,0,?,-29
O=C1CCC(C(=O)N2CCSCC2)CN1CCc1ccccc1 (centres undefined),-13%,0%,-6,4,33%,4
Cc1ccc2[nH]c(=O)c(CN(CC3CCCO3)C(=O)c3cccs3)cc2c1 (centres undefined),-2%,0%,-23,-7,-11%,-8
Cc1ccc(C(C(=O)NC2CCCCC2)N(C(=O)Cc2c[nH]c3ccccc23)c2ccccc2C)o1 (centres undefined),26µM*,2%,-17,2,21µM*,21
COC(=O)C1CCN(S(=O)(=O)c2cc3c4c(c2)C(C)C(=O)N4CCC3)CC1 (centres undefined),-12%,0%,.,.,-16%,.
CCOC(=O)C1=C(c2ccccc2)NC(=S)NC1c1ccc(Cl)c([N+](=O)[O-])c1 (centres undefined),.,5%,.,.,.,.
CC(=O)NC(C)(c1ccccc1)c1nc(-c2cnc3ccccc3c2)cs1 (centres undefined),?,.,-1,-2,15µM*,-6
COc1ccc2nc(NC(=O)Nc3ccccc3OC)sc2c1,9.2µM*,7%,0,5,5.2µM*,-7
CC(C)NC(=S)N/N=C1\CCCCC1C1CCCCC1 (centres undefined),5.8µM*,12%,?,?,2.9µM*,0

# Source: PubChem BioAssay (National Center for Advancing Translational Sciences (NCATS))
